Measured values as given in PubChem BioAssay (NCATS).
Inconclusive results are not listed. Calls of active or inactive are those of the source. Calls follow the shape of the dose curve; as a rule, active = well fitted inhibition curve with a large enough effect; inconclusive = small, poorly fitted or top-dose-only effect; inactive = no such curve, though single readings can be large or run the other way.

system: Zika virus NS2B-NS3 protease (linked construct); assay: Primary screen NINDS Rhodamine qHTS for Zika virus inhibitors (AID 1347160); settings: purified NS2B-NS3 protease, Rhodamine110 substrate fluorescence; series mostly up to 33.1 µM; activity change, negative = inhibition: at the top concentration; also: nearly all actives have a fitted effect of over 55% in size
In short: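 Kinetic fluorescence (Ex 480 nm, Em 540 nm) over 15 min with 1.5 microM Rhodamine110 peptide and 25 nM linked protease.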
% is scaled to controls: 0 for no effect and ±100 for the full control effect; potency is read from the fitted curve at half-maximal effect.

SMILES	activity change, negative = inhibition	outcome	Potency
C=C1CC[C@H]2[C@@](C)(CCC(O)[C@@]2(C)CO)[C@@H]1/C=C/C(=C\C(=O)O)C(=O)O (some centres not stated)	-6.86% (inactive)		
CC(C)C1CCC(CO)=CC1/C=C(\CO)C(=O)OCC1(O)CCC(C(C)C)C2C=C(C(=O)O)COC(=O)C21 (configuration not stated)	-10.1% (inactive)		
OC[C@H]1O[C@@H](OCCc2ccccc2)[C@H](O)[C@@H](O)[C@@H]1O		inactive	
COC(=O)C1=CO[C@@H](O[C@@H]2O[C@H](CO)[C@@H](O)[C@H](O)[C@H]2O)[C@@H]2[C@@H](C)[C@@H](O)C(O)[C@H]12 (some centres not stated)	-1.04% (inactive)		
CC(=O)OC/C(=C/C(=O)O)CC[C@@H]1C(C)=CC(=O)[C@@H]2C(C)(C)CCC[C@@]12C	6.72% (inactive)		
C[C@H]1CC[C@@]2(OC1)O[C@H]1CC3C4CC[C@H]5C[C@@H](O)CC[C@]5(C)C4CC(=O)[C@]3(C)[C@H]1[C@@H]2C (some centres not stated)	-9.73% (inactive)		
C[C@]12CC[C@@H]3c4ccc(O)cc4CC[C@H]3[C@@H]1C[C@@H](O[C@@H]1O[C@H](C(=O)O)[C@@H](O)[C@H](O)[C@H]1O)[C@@H]2O		inactive	
COc1cc(/C=C/C(=O)OC[C@H]2O[C@@H](OC3CC(C)=C(C(=O)O)C(C)(C)C3)[C@H](O)[C@@H](O)[C@@H]2O)cc(OC)c1O (some centres not stated)		inactive [at 33.1 µM]	
C/C(=C\C(=O)C(C)C1CCC2C3=C(CCC21C)C1(C)CCC(=O)C(C)(C)C1(O)CC3)C(C)(C)O (configuration not stated)			14.1 µM (active)
CC(=O)O[C@@H]1[C@H](OC(C)=O)C[C@@]2(C)C(CC[C@@H](C)[C@]23Cc2c(O)cc4c(c2O3)CN([C@@H](CCC(=O)O)C(=O)O)C4=O)C1(C)C (some centres not stated)	-6.23% [at 15.1 µM] (inactive)		
C[C@H]1CCN2C[C@]34C[C@@]5(C(=O)Nc6c5ccc5c6OC=CC(C)(C)O5)C(C)(C)C3C[C@]12C(=O)N4C (some centres not stated)	-11.3% (inactive)		
C=C(C(=O)O)[C@H]1C[C@]2(C)C(=O)CC[C@]23O[C@H]1C[C@@H]3C	29.4% [at 57.1 µM] (inactive)		
C[C@@H]1O[C@@H](O[C@H]2[C@@H]3C=CO[C@@H](O[C@@H]4O[C@H](CO)[C@@H](O)[C@H](O)[C@H]4O)[C@@H]3[C@@]3(CO)O[C@@H]23)[C@H](OC(=O)/C=C/c2ccc(O)cc2)[C@H](O)[C@H]1O	5.08% [at 15.1 µM] (inactive)		
Cc1ccc(-c2c(-c3nn(C)c4ncnc(N5CCC(N6CCCCC6)C5)c34)cnn2C)cc1 (configuration not stated)	-3.44% [at 57.1 µM] (inactive)		
Cc1ncc([N+](=O)[O-])n1C[C@H](O)CN1CCOCC1		inactive	
C=C(C(=O)O)[C@@H]1CC[C@H](C)[C@@H]2CC(=O)C(C)=C2C1	45.1% [at 57.1 µM] (inactive)		

SMILES	activity change, negative = inhibition	outcome	Potency
CCCc1[nH]nc2c1C(c1cc(Cl)cc(Cl)c1O)C(C#N)=C(N)O2 (configuration not stated)	6.09% [at 57.1 µM] (inactive)		
CC1=C2C(=O)C=C(CO)C2[C@H]2OC(=O)[C@H](C)[C@@H]2[C@@H](OC(=O)Cc2ccc(O)cc2)C1 (some centres not stated)	-15.3% (inactive)		
C[C@@H]1C[C@H]2OC(=O)[C@@]3(C)CCC[C@](C)(C23)[C@@]1(O)CCC1=CC(=O)OC1O (some centres not stated)	-27.4% (inactive)		
CC(=O)O[C@@H]1C(O)C[C@@]2(C)C(CC[C@@H](C)C23Cc2c(O)cc4c(c2O3)CNC4=O)C1(C)C (some centres not stated)	4.7% (inactive)		
CC(=O)O[C@@H]1C=C2[C@H](CC[C@@]3(C)[C@@]2(O)CC[C@H]2Cc4c([nH]c5ccccc45)[C@@]23C)O[C@@H]1C(C)(C)O	-11.2% (inactive)		
CCC/C=C/C=C/C1CC(O)C(O)C(=O)C1CO (configuration not stated)	-28.3% [at 57.1 µM] (inactive)		
Cc1occc(=O)c1O[C@@H]1O[C@H](CO[C@@H]2OC[C@](O)(CO)[C@H]2O)[C@@H](O)[C@H](O)[C@H]1O	3.29% (inactive)		
CC(C)[C@@H](C(=O)O)N1Cc2c(cc(O)c3c2O[C@]2(C3)[C@H](C)CCC3C(C)(C)[C@H](O)[C@H](O)C[C@@]32C)C1=O (some centres not stated)			7.94 µM (active)
CC1=CC(=O)CC(C)(C)C1/C=C/C(C)OC1OC(COC2OCC(O)C(O)C2O)C(O)C(O)C1O (configuration not stated)	25.5% (inactive)		
CC[C@@H]1C(=O)O[C@]23C=C[C@@H]4C(C(=O)OC)=CO[C@H](O[C@@H]12)[C@@H]43		inactive	
C=C1C(=O)O[C@@H]2C[C@]3(C)[C@@H](CCC(C)=O)[C@@H]3C[C@H]12		inactive	
CC1(C)CCC[C@]2(C)C1CC=C(CO)[C@H]2CC/C(=C/CO)CO (some centres not stated)	-10.9% (inactive)		
C/C(=C\CCC1(C)C2CC3C(C2)C31C)C(=O)O (configuration not stated)		inactive	
C=CCC/C=C/C#CCCCCCCCC[C@H]1C(=O)O[C@H](C)[C@@H]1O	-17.6% (inactive)		
CO[C@H]1c2cc(C(C)C)c(O)c(O)c2[C@@]23CCCC(C)(C)C2[C@@H]1OC3=O (some centres not stated)		inactive [at 33.1 µM]	
COc1c2c(c(C)c3c1C(=O)OC3)OC1(C)CC(O)C34OC(OC)(CCC3(C)C1C2)OC4(C)CO (configuration not stated)	-24.2% (inactive)		
